Out of some 370,000 compounds screened, about 6,800 (1.8%) were called active. Only a selection was taken, and actives are over-represented in it overall. Values without a mark were called inactive.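 The calls were made as follows: active = activation above a cutoff set at the mean of all screened compounds plus 3 SD (cut at about 10% in these data); inactive = the rest.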

Here are results for 92 molecules from PubChem BioAssay AID687014 (The Scripps Research Institute Molecular Screening Center, 2013).

In the test the test system is Nuclear hormone receptor DAF-12 (Heterodera glycines), GAL4 fusion. Kind of test: H. glycines DAF-12 receptor agonists, primary screen, cell-based, luminescence, HEK293, GAL4 fusion, UAS-luciferase (AID 687014).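 Also: 0% = DMSO wells and 100% = sodium butyrate wells.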 Particulars: HEK293 GAL4-hgDAF12 UAS-luciferase reporter, agonist luminescence; at 6.8 µM; active compounds read high; normalized to butyrate control. On the technique in general: In a reporter assay the amount or activity of a reporter protein is the signal.
Regarding `Cc1occc1C(=O)Nc1cccc(Cn2cccn2)c1`, the activation is 0.48%.
To `CC(C)Cc1cc(C(=O)NCCc2ccccc2)no1` belongs 13% (active); to `O=C(COC(=O)/C=C/c1ccc2c(c1)OCO2)NC1CCS(=O)(=O)C1` (configuration not stated), -2.83%.
To `C=C(C)C1CC23C(=O)C4(C(=O)c5ccccc5)C[C@@]5(C)CCC(CC2C1(C)C)(C4=O)C35OC` (some centres not stated) belongs -0.57%; to `CC(=O)Nc1ccc(S(=O)(=O)NC2Cc3ccccc3C2)cc1`, -1.12%.
To `CCOc1cccc(C(=O)Nc2cnn(Cc3ccccc3)c2)c1` belongs 2.99%; to `COc1ccc(-c2ccccc2C2Cc3nnccc3CN2C(=O)Nc2ccccc2)cc1` (configuration not stated), -0.36%; to `CC(C)c1ccc(C=NNc2ccc([N+](=O)[O-])cn2)cc1`, 16.8% (active).
In the case of `CCCC1(C(=O)OCC)NC(c2ccc(N(C)C)cc2)C2C(=O)N(c3ccc4c(c3)OCCO4)C(=O)C21` (configuration not stated), the activation was -2.1%.
For the molecule `COc1ccccc1C(=O)N1O[C@]23C=C[C@]14C[C@@H](O)CC[C@]4(C)C2CC[C@]1(C)[C@@H]([C@H](C)/C=C/[C@H](C)C(C)C)CC[C@H]13` (some centres not stated), the activation was -1.48%.
To `Cn1c(N)c(C(=O)COC(=O)c2ccccc2NCc2ccco2)c(=O)n(C)c1=O` belongs -0.34%.
Turning to `O=C(/C=C/c1cnc2ccccc2n1)NC1CCCCCC1`, the activation was 11.9% (active).
To `Cc1csc(SCC(=O)Nc2ccc(C)c(S(=O)(=O)N(C)C)c2)n1` belongs 0.79%; to `OC(c1ccccc1)(c1ccccc1)C1CCN(CCCOc2ccc(-c3ccsc3)cc2)CC1`, -3.48%; to `CSCCC(NC(=O)c1ccco1)C(=O)OCC(=O)Nc1ncc(Cl)c(C)c1Cl` (configuration not stated), -1.62%.
Turning to `Cn1c(-c2ccco2)nc2cc3ccccc3cc21`, the activation was 19.3% (active).
As for `COC1=C[C@H](C(=O)NCCNC(C)=O)[C@H](C)[C@@H](c2ccccc2)CC1=O`, the activation is -1.27%.
Take `N/C(=N\OC(=O)Cc1ccc([N+](=O)[O-])cc1)c1ccccn1`: the activation was 5.64%.
Consider `Cc1ccc(C)c(NC(=O)CCS(=O)(=O)c2ccccc2)c1`, for which the activation was -2.63%.
To `O=C(N/N=C/c1ccoc1)c1ccc(Cl)cc1Cl` belongs 5.04%.
To `O=C(Nc1cccc(O)c1)c1ccc(C(=O)c2ccccc2)o1` belongs 15.9% (active).
To `O=C(c1ccccc1)C(O)(CN1CCCCC1)c1ccccc1` (configuration not stated) belongs -0.03%.
As for `COc1cccc(C(O)Cc2nc3ccccc3n2C)c1OC` (configuration not stated), the activation was 3.91%.
Take `Cc1cccc(N2CCN(C(=O)c3cccc(N4C(=O)C5C6C=CC(C6)C5C4=O)c3)CC2)c1C` (configuration not stated): the activation was -1.08%.
For the molecule `COC(=O)[C@]12C[C@H](CC(=O)NCCc3ccccc3OC)C(=O)N(Cc3ccco3)C1=C[C@H](C(C)C)O[C@@H]2C1CC1`, the activation is 1.21%.
Turning to `Cc1cc(C)n2ncc(C(=O)Nc3ccc4c(c3)OCCO4)c2n1`, the activation was 4.4%.
Regarding `CCOc1ccc(-n2c(SCC(=O)Nc3cc(C)c(NC(=O)c4ccccc4)cc3OC)nnc2-c2cccs2)cc1`, the activation is 7.81%.
For the molecule `Cc1ccc(OCc2nc3ccccc3n2C)cc1`, the activation is 13.2% (active).
To `CCOc1ccc(OCc2cccc(C(=O)N(CC)CC)c2)cc1` belongs 15.3% (active); to `O=C(Nc1ccccc1)O/N=C1/CCCc2occc21`, 1.6%; to `COc1ccc(NC(=O)N(C)C[C@@H]2OCCCC[C@@H](C)Oc3ccc(NC(=O)NC4CCCCC4)cc3C(=O)N([C@H](C)CO)C[C@@H]2C)cc1`, 2.86%.
On to `CCOCCCNC(=O)c1cc2c(=O)n3ccccc3nc2s1`, for which the activation is 3.33%.
To `O=C(Nc1ccc(S(=O)(=O)N2CCc3ccccc3C2)cc1)c1ccccc1` belongs -0.73%.
As for `Cc1ccc(Cn2cc(CN3[C@@H](CC(C)C)COc4ccc(Cl)cc4S3(=O)=O)nn2)cc1`, the activation was 0.41%.
In the case of `CC(/C=N/NC(=O)c1cc(-c2ccc3ccccc3c2)n[nH]1)=C\c1ccco1`, the activation is 20.6% (active).
To `COC(=O)c1ccc(NC(=S)Nc2cccc(C)n2)cc1` belongs 1.63%.
To `O=C(CCc1ccccc1F)N1CCN(c2ccccc2)CC1` belongs 0.77%.
As to `Cc1cccc(NC(=O)c2cc3c(C)nn(-c4ccccc4)c3s2)c1`, the activation is 3.47%.
For the molecule `O=C(NCCS(=O)(=O)N1CCN(c2ccccc2F)CC1)c1ccc(Br)o1`, the activation was 0.09%.
To `COc1ccccc1NS(=O)(=O)c1ccc(C)c(C(=O)NNC(=O)c2csc(N3CCOCC3)n2)c1` belongs -0.05%; to `Cc1cc(-c2ccccc2)n2nc(C)c(-c3ccccc3)c2n1`, 0.2%.
In the case of `CC1CCN(c2ccc(-c3ccc(NC(=O)c4ccco4)cc3)nn2)CC1`, the activation is 7.1%.
To `COc1ccc(CC(=O)NCc2nnc(SCC(=O)Nc3ncc(C)s3)n2C)cc1` belongs 3.07%.
With `COc1ccc(NC(=O)c2cc([N+](=O)[O-])ccc2NC(=O)CNC2CCCCC2C)c(OC)c1` (configuration not stated), the activation is 1.77%.
Take `Cc1nc(NC(=O)c2ccc3c(c2)OCCO3)ccc1Br`: the activation is 7.16%.
With `CCCC[C@H](C(=O)N(CC)c1ccccc1)[C@@H](O)c1ccc2ccccc2c1`, the activation is -1.89%.
To `Cc1ccc2[nH]c(=O)c(CN(CC3COCCO3)C(=O)Nc3ccccc3C)cc2c1` (configuration not stated) belongs -1.5%.
Regarding `O=C(OCc1cc(=O)n2ccsc2n1)C1(c2ccc(Cl)cc2)CC1`, the activation is -1.52%.
To `O=C(OCc1ccc(-c2ccccc2)cc1)c1cccc(O)c1` belongs 7.53%; to `Cc1nn(-c2ccc([N+](=O)[O-])cc2)c(N)c1-c1ccccc1`, 16.8% (active).
Turning to `Cc1cc2c(C)nc(N/N=C/c3ccccc3)nc2o1`, the activation was 4.01%.
As to `CC(C)CC1NC(=O)c2cc(Cl)ccc2-n2c1nc1ccccc1c2=O` (configuration not stated), the activation is -4.04%.
Regarding `COc1ccccc1CCn1cnc(-c2ccccc2)c1C(C)C`, the activation was -2.29%.
As to `COc1ccccc1N1CCN(/N=C/c2ccc(O)cc2O)CC1`, the activation was 13% (active).
Consider `CC(C)Oc1ccc(/C=C(\NC(=O)/C=C/c2ccco2)C(=O)NCCc2nc3ccccc3[nH]2)cc1`, for which the activation was -4.59%.
As for `C[C@@H]1CN([C@@H](C)CO)C(=O)c2c(c3ccccc3n2C)-c2ccccc2CO[C@H]1CN(C)C(=O)C1CC1`, the activation is 0.34%.
To `CC(NC(=O)Nc1cccc([N+](=O)[O-])c1)c1ccc2c(c1)OCO2` (configuration not stated) belongs -1.33%; to `O=c1[nH]c(-c2ccccc2)cn1C1CCN(Cc2ccc(-c3nc4ccc(F)cc4nc3-c3ccccc3)cc2)CC1`, 2.08%.
For `COc1ccccc1-c1cc(C(=O)N2CCCCC2)no1`, the activation is 11.7% (active).
As for `O=C(NC1CCCCCCC1)c1cccs1`, the activation was 2.58%.
To `CCOc1cc(/C=N/O)ccc1OCc1ccccc1F` belongs 1.1%; to `COC(=O)C1=C(C)N(Cc2cccc(C(F)(F)F)c2)C(=NCc2cccc(C(F)(F)F)c2)NC1c1ccccc1C(F)(F)F` (configuration not stated), 0.13%; to `COc1ccc(CCc2nc(-c3cccs3)no2)cc1`, 11.6% (active).
In the case of `Clc1cccc2c1C1CC2CCN1Cc1ccccc1` (configuration not stated), the activation is 0.38%.
As for `CCCCCCCCN1C(=O)[C@@H](CC(=O)NCCCC)C[C@@]2(C(=O)OC)C1=C[C@H](C(C)(C)C)O[C@@H]2C`, the activation was 0.13%.
Turning to `Fc1cccc(Cl)c1CSc1ccc(-c2ccco2)nn1`, the activation is 10.6% (active).
To `O=C(COC(=O)c1ccco1)Nc1ccc(Cl)cn1` belongs 0.37%.
Consider `CC(=O)OC12CCCN(C1)/C(=C/c1ccncc1)C2` (configuration not stated), for which the activation is -1.43%.
To `CCOc1ccc(Oc2c(Cl)cnn(-c3ccc(C)cc3)c2=O)cc1` belongs 1.52%; to `CN(C)c1ccnc2sc(C(=O)c3ccccc3)c(N)c12`, 21.3% (active); to `COC(=O)[C@]12C[C@H](CC(=O)NCCCN3CCCC3=O)C(=O)N(CCc3ccc(OC)c(OC)c3)C1=C[C@H](COCc1ccccc1)O[C@@H]2C`, 4.36%.
As for `COc1ccc(CNC(=O)COC(=O)c2sccc2C)cc1OC`, the activation is 0.76%.
With `CC(OC(=O)Cc1ccc(F)cc1)C(=O)N1CCc2ccccc21` (configuration not stated), the activation is 0.83%.
On to `CC(C)(C)c1cnnn1-c1ccc([N+](=O)[O-])cc1`, for which the activation is -1.27%.
To `O=C(NCCc1ccc(F)cc1)c1n[nH]c2ccccc12` belongs 4.51%; to `O=S1(=O)c2ccc(Br)cc2-n2nncc2CN1Cc1cccc(Cl)c1`, 6.32%.
To `O=C(COC(=O)c1ccc(O)cc1O)NNC(=O)c1cccs1` belongs 0.57%; to `CCNc1nc(-c2cc3ccccc3o2)cs1`, 12.5% (active).
Turning to `Cc1ccc(-c2nnc(SC(C)C#N)n2N)cc1` (configuration not stated), the activation is -2.55%.
To `N#CC(=C1SC=CS1)c1nc(-c2ccccc2)cs1` belongs 8.13%; to `CCOc1ccc(N2CC(C(=O)NCc3ccccn3)CC2=O)cc1` (configuration not stated), -1.47%; to `COc1cccc(CNC(=O)C2CCCN(c3nc4ccccc4o3)C2)c1OC` (configuration not stated), 1.01%.
Regarding `COC(=O)c1sc(NC(=O)COC(=O)C2CCC2)c(C(=O)OC)c1C`, the activation is 0.97%.
For the molecule `COC(=O)c1cccc(Cn2ccc3ccc(-c4ccc5ccn(C(=O)c6ccccc6C)c5c4)cc32)c1`, the activation is 0.42%.
To `Cn1c(-c2ccc(C(=O)c3ccccc3)s2)nc2ccccc21` belongs 13.5% (active); to `COC(=O)C1CN(CC(C)C)CCS(=O)(=O)N1Cc1ccc(F)cc1` (configuration not stated), -3.03%; to `COC(=O)[C@H](C(C)C)N(CCc1cn(Cc2ccccc2)nn1)S(=O)(=O)c1ccc(F)cc1Br`, -2.66%.
To `Cc1ccc2nc(-c3ccccc3)c(CC3CCCCC3)n2c1` belongs 15.8% (active).
To `CCC(C)(C)NC(=O)C(c1ccc(O)cc1)N(C(=O)Cn1nnc2ccccc21)c1ccc(NC(C)=O)cc1` (configuration not stated) belongs -2.76%; to `O=C(CNC(=O)c1ccccc1F)c1ccc(Br)cc1`, 11.4% (active); to `CC(C)CNS(=O)(=O)CC1NCCc2ccccc21` (configuration not stated), -0.34%.
In the case of `Cc1ccccc1Nc1nc(-c2cccnc2)cs1`, the activation was 17.6% (active).
